From PubChem BioAssay
ssDAF-12 act = S. stercoralis DAF-12 activation, primary screen; HEK293 ssDAF-12/GRIP1 lit1-tk-luc reporter, luminescence; % of 3 µM dafachronic acid response; activation, % at 6.8 µM; hit rate 1% among 370,000;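 active = activation above the mean over all tested compounds plus 3 SD, cut at about 0.9% in these data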;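 note: 0% = DMSO-only wells and 100% = 3 µM delta7-dafachronic acid wells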
hcDAF12 agonist = activates DAF-12 receptor from parasite H. contortus | HEK293 hcDAF-12 lit1-tk-luc reporter, luminescence; 0% DMSO, 100% Δ7-dafachronic acid | activation, % at 6.8 µM | hit rate 1.4% among 370,000 | AID 652067;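 active = activation above the mean of all tested compounds plus 3 SD, cut at about 5.5% in these data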;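 note: 100% = response to 3 µM Δ7-dafachronic acid high control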
DAX1 inh-1 = NR0B1 (DAX1) inhibition; HEK293 Gal4-DAX1 luciferase reporter, luminescence; inhibition, % at 6.75 µM; hit rate 0.99% among 340,000; AID 504766;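 active = inhibition above the mean over all tested compounds plus 3 SD, cut at about 4.2% in these data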;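 note: 0% = DAX1-transfected cells with DMSO and 100% = empty-vector control cells with DMSO; inhibition shows as a rise in luminescence from relieved DAX1 repression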
Target sequence (P51843 207-470 limits assumed): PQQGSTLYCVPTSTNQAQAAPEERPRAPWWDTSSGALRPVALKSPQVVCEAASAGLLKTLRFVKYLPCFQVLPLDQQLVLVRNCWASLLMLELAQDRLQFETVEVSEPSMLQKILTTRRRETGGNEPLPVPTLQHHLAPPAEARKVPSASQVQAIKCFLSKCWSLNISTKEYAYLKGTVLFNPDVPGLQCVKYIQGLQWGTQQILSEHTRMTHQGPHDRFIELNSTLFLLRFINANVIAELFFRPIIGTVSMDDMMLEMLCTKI
hgDAF-12 ag = hgDAF-12 agonism, primary luciferase screen. hit rate 1.8% among 370,000. activation, % at 6.8 µM. HEK293 GAL4-hgDAF12 UAS-luciferase reporter, agonist luminescence; normalized to butyrate control. AID 687014;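 active = activation above a cutoff set at the mean of all screened compounds plus 3 SD, cut at about 10% in these data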;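 note: 0% = DMSO wells and 100% = sodium butyrate wells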
DAX1 inh-2 = DAX1 (NR0B1) inhibition, primary screen. HEK293T StAR-luciferase reporter, SF-1/DAX-1 repression relief. inhibition, % at 6.8 µM. hit rate 1.1% among 370,000. AID 652010;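 active = inhibition above the mean over all tested compounds plus 3 SD, cut at about 3.6% in these data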;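 note: 0% = DAX-1 cells with DMSO and 100% = cells lacking DAX-1 with DMSO; higher inhibition means more luminescence from relief of DAX-1 repression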
* marks the source's active call; other numbers are inactive results; / = no result shown. Hits are enriched below; roughly 4.1% of the tested compounds scored in any of these assays.

SMILES | ssDAF-12 act | hcDAF12 agonist | DAX1 inh-1 | hgDAF-12 ag | DAX1 inh-2
Cc1cccc(C)c1N1C(=O)c2ccccc2NC(=O)C1C(=O)NCCc1ccccc1 (centres undefined) | -0.2 | 0.1 | / | 0.3 | -0.6
COc1cc(CNc2ccc(N3CCN(C(C)=O)CC3)cc2)ccc1OCc1ccc(F)cc1 | -1.5 | -0.8 | -0.3 | 11.2* | -1.1
Cn1cccc1C(=O)OCC(=O)NC1CCS(=O)(=O)C1 (centres undefined) | 2.5* | 1.1 | 2.0 | -0.6 | 0.4
COC(=O)[C@]12C[C@H](CC(=O)NCCCCc3ccccc3)C(=O)N(Cc3cccc4ccccc34)C1=C[C@H](C(C)C)O[C@@H]2C1CC1 | 1.3* | -0.6 | / | -2.5 | -1.2
O=C(NN1C(=O)C2C(C1=O)C1C=CC2C12CC2)c1cccc(Cl)c1 (centres undefined) | -1.2 | -1.2 | 5.0* | -1.7 | 0.0
Cc1cccc(-c2cccc3c4c([nH]c23)[C@@H]2C[C@H]3[C@@H](C(=O)N2CC4)[C@H](C)ON3C)c1 | -1.4 | -3.4 | / | -1.4 | -1.1
Cc1ccc(NC(=O)c2ncn(CCCNCC3CCCCC3)n2)cc1C | -0.3 | -1.2 | 0.3 | 6.9 | 3.9*
COCC(=O)n1nc(-c2ccccc2)nc1NCc1cccs1 | -1.1 | 0.0 | 5.2* | 7.7 | 2.2
C#CCOCCOCCOCCNc1nc(N2CCN(C(=O)Cn3cc(CCCN=C(N)N)nn3)CC2)nc(N2CCN(C(=O)[C@H](CCCCN)n3cc(CCCC)nn3)CC2)n1 | -1.3 | 0.0 | 0.6 | 12.0* | -0.1
O=C(N/N=C1\CCCc2ccccc21)c1ccccc1Cl | -0.7 | 0.9 | 1.0 | 2.8 | 0.8
CC(C)C(=O)OCCCN1C(=O)CCC12CCC(c1ccccc1)CC2 (centres undefined) | -1.4 | 1.6 | / | -1.9 | -0.5
O=C(NCc1ccc(F)cc1)c1ccncc1 | -0.6 | -0.6 | 4.4* | 2.9 | -0.4
N#C[C@H]1C(O)C(O)c2ccccc2N1C(=O)c1ccccc1 (some centres undefined) | -1.1 | 0.4 | 4.3* | -0.2 | -0.3
CC(=O)c1ccc(NC(=O)CSc2nccn2C)cc1 | -1.3 | 0.1 | 1.4 | 4.7 | 0.5
Cn1cccc1C(=O)NCc1ccc(Cl)cc1 | -0.7 | 0.9 | -0.1 | -1.4 | 0.4
COC(=O)[C@]12C[C@H](CC(=O)N3CCSCC3)C(=O)N(Cc3cccc4ccccc34)C1=C[C@H](C(C)C)O[C@@H]2C1CC1 | -1.3 | -1.3 | / | 3.7 | -0.9
CCCSc1nsc(NC(=O)c2cccnc2OCC)n1 | -0.2 | 1.0 | 5.8* | 5.0 | 0.1
S=C(c1ccc(-c2ccc(Br)cc2)o1)N1CCOCC1 | 0.0 | 3.2 | / | 12.2* | 1.9
Cn1c2ccccc2c2nnc(SCC(=O)Nc3cccc(O)c3)nc21 | 0.4 | 0.8 | -3.1 | 4.6 | -0.2
COc1ccccc1C1CC(=O)Oc2cc(O)ccc21 (centres undefined) | -1.8 | -1.3 | 0.2 | 1.0 | 4.0*
CN(CCO)c1ccc2c(c1)Oc1ccccc1CN(Cc1cn(Cc3ccc(F)cc3)nn1)S2(=O)=O | 0.1 | -1.8 | / | -0.1 | -1.1
CCOC(=O)[C@@]12CCCC=C1N(CCc1ccc(Cl)cc1)C(=O)[C@H]2CC(=O)N1CCC(c2ccccc2)CC1 | -1.1 | -2.5 | / | 0.0 | -0.5
Nn1c(SCc2cccc3ccccc23)nnc1-c1cc(-c2ccc(Cl)cc2)n[nH]1 | -1.6 | -3.0 | / | 1.6 | -1.2
Cc1ccc(CNC(=O)c2cccc(OCc3c(C)noc3C)c2)cc1 | -1.2 | -2.3 | 6.8* | 2.4 | -0.9
COc1cc(NC(=O)C/C(C)=N/NC(=O)Cc2ccc(Cl)cc2)c(OC)cc1Cl | -0.8 | -2.0 | -0.2 | -4.4 | 0.0
SMILES | ssDAF-12 act | hcDAF12 agonist | DAX1 inh-1 | hgDAF-12 ag | DAX1 inh-2
O=C(C1CCCN1S(=O)(=O)c1ccc([N+](=O)[O-])cc1)N1CCN(c2ccccc2)CC1 (centres undefined) | 0.0 | -3.6 | / | 1.8 | 0.8
COC(=O)C1=C(C)N(Cc2ccc(C(F)(F)F)cc2)C(=NCc2ccc(C(F)(F)F)cc2)NC1c1ccc(F)cc1 (centres undefined) | 0.1 | 2.6 | / | 1.1 | -1.1
CCOC(=O)[C@]12CCC=C1N(Cc1ccccc1)C(=O)[C@H](CC(=O)N1CCOCC1)C2 | -0.8 | 1.7 | / | 1.8 | 4.3*
Cc1cc(C(=O)Nc2ccc(Br)cc2)cs1 | -0.2 | 5.6* | 1.0 | 9.0 | 3.9*
CCOc1cc(/C=C2\CCCC(C(=O)C(F)(F)F)=C2O)ccc1O | -0.9 | -0.7 | 1.1 | 6.7 | 3.7*
COc1ccc(/C=C2\SC(=O)N(CC(=O)N(C)C3CCS(=O)(=O)C3)C2=O)cc1 (centres undefined) | 1.0* | 1.8 | 1.3 | 1.6 | 1.4
OC[C@H]1CC[C@@H]2O[C@H](CCc3ccc(-c4ccc(F)cc4)cc3)[C@H](n3cc(C4CC4)nn3)C[C@@H]2O1 | -1.5 | 1.5 | / | 1.3 | -0.5
COC(=O)C12C=C3CC(C4CC4)=C3C(=O)N1Cc1[nH]c3ccccc3c1C2 (centres undefined) | -0.3 | 4.2 | / | 0.2 | -1.7
O=C(NNC(=O)[C@@H]1CCCC[C@@H]1C(=O)O)c1cccs1 | -0.9 | 0.8 | -0.3 | 3.4 | 0.4
